PubChem BioAssay (NCATS)
Results filed as inconclusive are left out. Calls of active or inactive are those of the source. Calls follow the shape of the dose curve; as a rule, active = well fitted inhibition curve with a large enough effect; inconclusive = small, poorly fitted or top-dose-only effect; inactive = no such curve, though single readings can be large or run the other way.

Target: Retinal dehydrogenase 2 (Homo sapiens) (UniProt O94788)
Experiment: qHTS for Inhibitors of the Aldehyde Dehydrogenase Family (ALDH1A2) Confirmation screens (AID 2061314); also: nearly all actives have a fitted effect of over 65% in size
Settings: ALDH1A2 enzyme inhibition qHTS confirmation; series mostly up to 45.9 µM
Potency is read from the fitted curve at half-maximal effect.

Potency, active:
COc1ccc(-c2nc(CNS(=O)(=O)c3cccc(F)c3)cs2)cc1 5.76 µM

Potency, inactive:
COc1ccc(-c2nnc(SCC(=O)Nc3cccc(C(F)(F)F)c3)nc2-c2ccc(OC)cc2)cc1
Cc1ccccc1NC(=O)CSc1nc2ccccc2c2nc(CCn3cncc3C)nn12
COc1ccc(CN(C)c2ccc(-c3nc(-c4ccccc4)no3)cc2[N+](=O)[O-])cc1
COC(=O)c1ccccc1NC(=O)CCCS(=O)(=O)c1nc(-c2ccccc2OC)cc(C(F)(F)F)n1
CCc1ccc(N(CC)C(=O)c2cn(C)c(=O)c3cc(OC)c(OC)cc23)cc1
Cc1ccc2cccc(NC(=O)COc3ccccc3[N+](=O)[O-])c2n1
CN1C(=O)c2cccn2CC1CNC(=O)c1cccc2nccnc12 (stereo not given)
COc1ccccc1Cc1nc2ccccc2nc1SCC(=O)Nc1c(C)cccc1C
CCCCOc1ccc(C(=O)N(Cc2ccc(N(C)C)cc2)Cc2ccco2)cc1
COc1ccc(NS(=O)(=O)c2ccc3[nH]c(=O)ccc3c2)cc1OC
COc1ccc(S(=O)(=O)N2CCCCC2)cc1C(=O)Nc1cccc(C(F)(F)F)c1
O=C(COc1ccccc1-c1nc(-c2ccccc2)no1)Nc1ccc([N+](=O)[O-])cc1
CC(=O)c1ccc(NC(=O)CCc2c(C)nn(-c3ccc4nnc(C)n4n3)c2C)cc1
CC(=O)c1cccc(NC(=O)c2ccc(Cl)c(S(=O)(=O)N3CCOCC3)c2)c1
COc1ccc(N(C)C(=O)c2cn(C)c(=O)c3cc(OC)c(OC)cc23)cc1
COc1ccc(S(=O)(=O)NCc2nc3nc(C)cc(C)n3n2)cc1OC
Cc1oc2ncnc(N3CCOCC3)c2c1C(=O)NCc1ccc(Cl)cc1
COC(=O)c1cc(C)nc2c1c(=O)nc(SCc1cccc(C)c1)n2C1CC1
COc1ccc(NC(=O)CCc2c(C)nc3c(c2C)c(=O)n(C)c(=O)n3C)cc1OC
Cc1cc(C)n2nc(CNS(=O)(=O)c3cccc(Cl)c3)nc2n1
COc1ccccc1CCNc1ncnc2c1nnn2C
COc1ccc(CC(=O)N2CCC3(CC2)CN([S+](=O)([O-])c2ccccc2)CCO3)cc1
COc1ccc(OC)c(CNC(=O)C2CCCCN2S(=O)(=O)c2ccc(F)cc2)c1 (stereo not given)
COc1ccc(S(=O)(=O)NCC(c2ccco2)N2CCOCC2)cc1C (stereo not given)
COCCn1c(SCc2ccccc2F)nc2c([nH]c3ccccc32)c1=O
Cn1cc(S(=O)(=O)N2CCCCC2)cc1C(=O)Nc1ccc(OC(F)(F)F)cc1
Cc1cccc(-c2nc3c(cnn3-c3ccccc3)c(=O)n2-c2ccc(Br)cc2)c1
COc1ccc(S(=O)(=O)c2c(C(=O)c3ccc(C)c(C)c3)cnc3ccc(C)cc23)cc1
CN(Cc1ccccc1C(F)(F)F)C(=O)c1ccc(Cl)nc1
COc1ccccc1C(=O)Nc1cc(-c2cccc(Br)c2)nn1-c1ccccc1
COC(=O)c1cc(C)nc2c1c(=O)nc(SCc1ccccc1Cl)n2C1CC1
CC(C)Cn1c(=O)c(C(=O)NCc2cccs2)nc2cccnc21
COc1cc2nc(NC(=O)c3ccc(S(=O)(=O)N4CCOCC4)cc3)sc2cc1OC
CCOc1ccc(N(C)S(=O)(=O)c2cc(-c3cc(C)no3)ccc2OC)cc1
O=C(NCC(=O)N1CCOCC1)c1ccc(-c2cnc3ccccc3c2)cc1
COc1ccc(-c2cc(C(=O)NCCc3ccc(OC)c(OC)c3)c3ccccc3n2)cc1
COC(=O)c1ccccc1NC(=O)CSc1nc(-c2ccccc2)cc(C(F)(F)F)n1
Cc1nn(-c2ccc3nnc(C)n3n2)c(C)c1CCC(=O)Nc1ccc(OC(F)(F)F)cc1
Cc1ccc(CCNC(=O)c2c(C)oc3nc(C)nc(N4CCOCC4)c23)cc1
